About 2,900 (47%) of roughly 6,200 compounds were called active. The set was probably picked from earlier hits. Some of the results follow. A number with no mark means an inactive call. Rule as the data show it: active = inhibition above about 50%; inactive = the rest.
test: Mycobacterium tuberculosis growth inhibition, primary screen (AID 1259343); conditions: inhibition: at 10 µM, stronger effect = higher value; outcome: 10 uM

Compound | inhibition
COc1cccc(-c2cc(CC(=O)N3c4ccccc4CC3C)no2)c1 (stereo unspecified) | 38.3%
CCCCCCNS(=O)(=O)c1ccc(Br)s1 | 78.5% (active)
COCC(O)CN(C)C(=O)c1ccc(Oc2cccc(Br)c2)nc1 (stereo unspecified) | 85% (active)
CC(=NNc1ncnc2sc(C)c(C)c12)c1ccc(Cl)s1 | 47.1%
Cc1noc(-c2ccnc(NCc3ccc(C#N)cc3)c2)n1 | 22.9%
CCc1c(C)nc(-n2nc(C)cc2NC(=O)C23CC4CC(CC(C4)C2)C3)[nH]c1=O | -26.4%
CC(=O)Nc1nc(COc2ccc(Cl)cc2Br)cs1 | 41.2%
COc1ccc(C)cc1-c1csc(NC(=O)C(C)C)n1 | 11.6%
Cc1ccc(C(=O)Cn2nnc(-c3ccccc3C)n2)c(C)c1 | 90.1% (active)
Cc1cc(O)c(CN2CCOCC2)c2c1C(=O)/C(=C/c1cc3cc(Br)ccc3o1)O2 | 45.4%
N#CC1CCN(C(=O)Nc2ccc(OCC3CCCCC3)cc2)CC1 | 40%
CCCCCn1c(=O)c2c(nc3n2CC(C)CN3C2CCCCC2)n(C)c1=O (stereo unspecified) | 92.2% (active)
N#CC(C(=O)CC1CCCC1)c1nc(N)nc(Nc2ccccc2)n1 (stereo unspecified) | 1.29%
CC(NC(=O)COc1ccccc1F)C1CC2CCC1C2 (stereo unspecified) | 95.6% (active)
Fc1ccc(-c2[nH]ncc2CN2CCC(c3ccccc3F)C2)c(F)c1 (stereo unspecified) | 84.8% (active)
CN(Cc1nc(Cc2ccccc2Cl)no1)C1CCCCC1 | 65.6% (active)
Fc1ccccc1Cc1noc(CN2CCN(c3cccc(C(F)(F)F)c3)CC2)n1 | 34.2%
Cc1cccc(C(=O)Nc2cc(-c3cccs3)nn2-c2nc(C(C)C)cc(=O)[nH]2)c1 | -9.66%
CN(C)c1cccc(C(=O)NCC2COc3ccccc3C2)c1 (stereo unspecified) | 13.6%
O=c1oc(-c2ccc([N+](=O)[O-])cc2Cl)nc2cc(Cl)ccc12 | 28.8%
CC(C(=O)Nc1cccc(Cl)c1)N(C)Cc1cccs1 (stereo unspecified) | 5%
c1ccc(Nc2ccc(OCc3nn[nH]n3)cc2)cc1 | 10.5%
CCCCCNc1ncnc2sc3c(c12)CCCC3 | -24.3%
Cc1nc2scc(-c3cccs3)c2c(=S)[nH]1 | 85.4% (active)
Cc1ccc(NC(=O)c2csc(NS(=O)(=O)c3cccs3)n2)cc1F | 28.6%
CCc1ccc(N2C(=O)C3N=NN(Cc4ccccc4)C3C2=O)cc1 (stereo unspecified) | 93.5% (active)

Compound | inhibition
CN(CC(=O)Nc1ccccc1Br)C1CCc2ccccc21 (stereo unspecified) | 34.1%
N#CC(=Cc1ccc2c(c1)OCCO2)C(=O)Nc1ccc(SC(F)F)cc1 | 84.4% (active)
COc1cccc(CN(C)Cc2nc(-c3cccs3)no2)c1 | 54.7% (active)
COc1ccc(NC(=O)c2sc(=O)n(Cc3ccc(OC(F)(F)F)cc3)c2C)cc1 | 55.9% (active)
CN(C)C(=O)C1(CNC(=O)Nc2ccc(F)c(C(F)(F)F)c2)CCCC1 | 4.66%
CC(C)C(=O)Nc1sc2c(c1-c1nc3ccccc3s1)CCN(C)C2 | 85.9% (active)
CCCc1cc(=O)[nH]c(-n2nc(C)cc2NC(=O)c2ccc(C(F)(F)F)cc2)n1 | 102% (active)
Cc1ccc(Nc2n[nH]nc2C(=O)Nc2ccc(C)cc2Cl)cc1 | 83.6% (active)
COc1ccc(OCCCCOc2ccccc2[N+](=O)[O-])cc1 | 76.2% (active)
Cc1cc(Oc2ccc(C(C)C)cc2)nc(SCc2ccc(F)c(F)c2)n1 | -1.84%
COc1cc(C(=O)NC2CCOc3ccccc32)cc2c1OCCO2 (stereo unspecified) | 41.9%
Cc1nc(COc2ccc(C(=O)NCc3ccc(F)cc3)cc2)cs1 | -15.9%
Oc1c(Br)cc(C=NNc2ccccn2)cc1Br | 97.7% (active)
N#CC1(NC(=O)c2cnc(-c3ccc4c(c3)OCO4)s2)CCCC1 | 86.4% (active)
CCCCNC(=S)NNc1ncnc2sc(C)c(C)c12 | 65.6% (active)
COC(=O)C1=C(C(=O)OC)C2=S(SC(c3ccc(OC)cc3)=C2)S1 (stereo unspecified) | 7.91%
Cc1ccc(OCCN(C)c2ccccc2)cn1 | -0.64%
Nc1c(C=C2C=C([N+](=O)[O-])C=C(Br)C2=O)c(=O)nc2sc(-c3ccccc3)nn12 | 45.7%
Cc1cc(C)n(CC(O)COc2ccc3c(c2)CCC3)n1 (stereo unspecified) | 70.7% (active)
O=S(=O)(Nc1ccc(OC(F)F)c(Cl)c1)c1ccc(F)c(Cl)c1 | -3.78%
Cc1ccc(CN(C)c2ccc(C(=O)O)cc2)cc1 | 51.7% (active)
Oc1ccc(C=NNc2ncc(C(F)(F)F)cc2Cl)c(O)c1O | 17.8%
CC(C)Oc1ccc(C(=O)Nc2ccc3c(c2)oc(=O)n3C)cn1 | 92.7% (active)
OCC1(CO)COC(c2ccccc2)=N1 | 56.2% (active)
COc1ccc(Oc2cnn(-c3ccc(Cl)cc3)c(=O)c2Nc2ccc(C(=O)O)cc2)cc1 | 28%

Source: PubChem BioAssay AID1259343 (VanderVen Lab, College of Veterinary Medicine, Cornell …, 2017)
